BAZ2B block: qHTS Assay for Inhibitors of BAZ2B; Potency, µM (highest dose often 114 µM), without a hit: at the top dose activity change, negative = inhibition, hits mostly inhibitors; hit rate 4.4% among 360,000; AlphaScreen BAZ2B-H3K14Ac peptide displacement; Bromodomain adjacent to zinc finger domain protein 2B (Homo sapiens), Q9UIF8; note: % is set by controls: 0 for no effect and ±100 for the full control effect; nearly all actives have a fitted effect of over 60% in size
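AlphaScreen displacement of biotin-H3(5-23)K14Ac peptide (50 nM final) from BAZ2B (50 nM final) in PBS pH 7.4, 0.01% Tween-20; complex preformed 30 min RT, then compounds (top 110 uM) 30 min RT, beads 20 min dark.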
HP1b binding inh: HTS for Inhibitors of HP1-beta Chromodomain Interactions with Methylated Histone Tails; Chromobox protein homolog 1 (Homo sapiens), P83916; AlphaScreen HP1-beta / biotin-H3K9me3 peptide binding; Potency, µM (top dose mostly 114 µM), for inactives: top-dose activity change, negative = inhibition, usual class: inhibitors; hit rate 0.56% among 390,000; AID 540317, 2011; note: nearly all actives have a fitted effect of over 70% in size
Target sequence (P83916 whole entry, looked up): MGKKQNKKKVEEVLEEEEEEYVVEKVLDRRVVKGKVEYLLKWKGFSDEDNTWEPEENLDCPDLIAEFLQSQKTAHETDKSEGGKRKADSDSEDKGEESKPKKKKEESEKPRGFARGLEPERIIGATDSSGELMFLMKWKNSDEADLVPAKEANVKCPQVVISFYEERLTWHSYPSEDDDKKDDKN
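HP1-beta protein (50 nM final) preincubated 30 min at room temperature with biotinylated H3(1-18)K9me3 peptide (50 nM) in PBS pH 7.4, 0.01% Tween-20, then compound added for 30 min. AlphaScreen streptavidin donor/nickel chelate acceptor beads (10 ug/mL final), 30 min dark, luminescence read.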
GLS inhibitor: qHTS for Inhibitors of Glutaminase (GLS); Potency, µM (series often up to 45.5 µM), without a hit: at the highest dose activity change, negative = inhibition, usual class: inhibitors; AID 624170, 2012; Glutaminase kidney isoform, mitochondrial (Homo sapiens), O94925; GLS enzymatic activity, qHTS titration; hit rate 0.21% among 410,000; note: % is set by controls: 0 for no effect and ±100 for the full control effect
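Human kidney-isoform GLS in 45 mM KH2PO4 pH 8.2, 0.02% Tween-20, with compound, started with 1mM L-Glutamine (added stock). Glutamate oxidase/HRP/Amplex red coupled fluorescence read at start and after 30 min at RT.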
G9a inh: qHTS Assay for Inhibitors of Histone Lysine Methyltransferase G9a; hit rate 8.8% among 350,000; G9a H3K9 monomethylation, AlphaScreen, 2 h; AID 504332, 2011; Potency, µM (titrated, usually from 102 µM), for inactives: top-dose activity, negative = inhibition, usual class: inhibitors; note: % is set by controls: 0 for no effect and ±100 for the full control effect; nearly all actives have a fitted effect of over 75% in size
Target sequence (Q96KQ7 913-1193 limits assumed): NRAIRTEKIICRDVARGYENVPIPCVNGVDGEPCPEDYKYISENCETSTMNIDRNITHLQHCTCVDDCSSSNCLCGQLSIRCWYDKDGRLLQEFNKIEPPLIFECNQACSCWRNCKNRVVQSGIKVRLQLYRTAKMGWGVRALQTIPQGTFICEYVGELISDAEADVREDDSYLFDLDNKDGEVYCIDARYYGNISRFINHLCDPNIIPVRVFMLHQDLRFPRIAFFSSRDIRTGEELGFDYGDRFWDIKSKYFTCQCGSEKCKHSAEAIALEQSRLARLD
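Signal arises when biotinylated H3K9 peptide, once monomethylated, bridges streptavidin donor and antibody-captured acceptor beads. Enzyme at 20 nM was preincubated 15 min with test compounds; peptide 500 nM and SAM 20 uM then reacted for 2 h.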
JMJD2A Tudor: qHTS Assay for Inhibitors of JMJD2A-Tudor Domain; Potency, µM (series often up to 114 µM), for inactives: at the highest dose activity change, negative = inhibition, actives largely listed as inhibitors; Lysine-specific demethylase 4A (Homo sapiens), O75164; AlphaScreen JMJD2A-Tudor / H3K4me3 peptide binding; hit rate 4.4% among 390,000; AID 504339, 2011; note: % is set by controls: 0 for no effect and ±100 for the full control effect; nearly all actives have a fitted effect of over 50% in size
An asterisk follows results filed as active; ? = inconclusive; nt = no result shown; ! = not confirmed by another sample; [ ] = another dose, or the depositor's remark. Compounds with a hit are over-represented: about 10% of the library has one in this group of screens. Calls come from the whole dose curve; as a rule, active = well fitted curve in the direction sought with a large enough effect; inconclusive = small, poorly fitted or top-dose-only effect, or another doubt; inactive = no such curve, though single readings can be large; an effect the other way counts as inactive or inconclusive. Potency is the fitted concentration of half-maximal effect.

SMILES	BAZ2B block	HP1b binding inh	GLS inhibitor	G9a inh	JMJD2A Tudor
Brc1ccc(-c2noc(COc3ccc4ccccc4c3)n2)o1	?	-0.2%	-1.5%	44.7µM*	27.7%
COc1ccccc1N1CCN(C2CCCN(S(=O)(=O)c3cccc(Cl)c3)C2)CC1 (centres undefined)	?	-23.4%	15.0%	?	?
Clc1cccc(CNc2ccn3nc(-c4ccc(OCc5ccccc5)cc4)cc3n2)c1	nt	nt	-5.7%	nt	nt
COc1ccc(NC(=O)Nc2nc3c(s2)CCCC3)cc1	-9.9%	12.5%	8.7%	79.4µM*	-21.3%
O=[N+]([O-])c1ccc(O)c(C=NNc2ccc(S(=O)(=O)O)cc2)c1	nt	-6.7%[57 µM]	97.6%	nt	79.4µM*
c1ccc(Cn2nnc3c(N4CCCC4)ncnc32)cc1	8.4%	11.0%	-9.4%	8.7%	-10.3%
O=C(O)c1cc(Cl)c2c(c1)[C@@H]1C=CC[C@@H]1[C@H](c1ccc(S(=O)(=O)N3CCOCC3)cc1)N2	50.1µM*	-21.7%	12.6µM*	22.4µM*	79.4µM*
Nc1cc(N)nc(SCc2cc([N+](=O)[O-])cc3c2OCOC3)n1	1.1%	36.5%	2.0%	70.8µM*	-2.2%[11.4 µM]
Cc1cc(O)c(C(C)C)cc1N=Cc1ccc([N+](=O)[O-])cc1	nt	50.1µM*	0.3%	nt	44.7µM*
CC(C)(C)c1ccc(C(=O)NNC(=O)C(=O)N2CCCCC2)cc1	-30.3%	36.2%	-4.8%	33.5%[0.501 µM]	-22.2%
Cc1ccc(NS(=O)(=O)c2ccc3[nH]c(=O)ccc3c2)cc1N(C)C	?	7.5%[57 µM]	2.5%	7.5%[59 µM]	-28.7%
Cc1ccc(/C=C2/SC(=S)N(c3ccc(S(=O)(=O)Nc4nccs4)cc3)C2=O)cc1	?	?	10.3%	nt	?
CCCOCc1ccc(O)c2ncccc12	12.6µM*	34.8%	8.1%	20.0%[59 µM]	56.2µM*
CCN(CC)C(=O)CSc1nc(N)c(C#N)c(-c2cccs2)c1C#N	-2.3%	38.9%	-1.7%	14.2%[59 µM]	0.0%
Cc1cc(-c2onc3ccc(Cl)cc23)ccc1O	-1.6%	45.1%	-1.4%	39.8µM*	21.1%
O=C(Cc1ccc(Br)cc1)Nc1ncc([N+](=O)[O-])s1	50.1µM*	1.9%	-0.6%	28.2µM*	-25.9%
COc1ccccc1N1CCN(C2CCCN(S(=O)(=O)c3ccc(C)cc3)C2)CC1 (centres undefined)	-32.5%	6.0%	6.8%	56.2µM*	-30.6%
CCOC(=O)c1cc2c(C)n(-c3ccc(OCC)cc3)c(C)c2ccc1=O	50.1µM*	?	4.3%	nt	?
CC(=O)N1CCN(c2ccc(NCc3ccc4c(c3)OCO4)cc2)CC1	?	-20.7%	51.4%	?	?
O=C1C=C(c2ccc(-c3ccccc3)cc2)C[C@@H](c2ccc3c(c2)OCO3)C1	1.9%	33.2%	-7.7%	4.7%[0.501 µM]	-11.3%
O=C(Nc1ccnn1C1CCN(C/C=C/c2ccccc2)CC1)c1cccc(F)c1	-14.7%	31.5%	-3.2%	23.4%[12.7 µM]	-16.4%
COc1cc2nc(=S)n3[nH]c(CCn4nc(C)cc4C)nc3c2cc1OC	4.6%	-0.5%	?	1µM*	-23.2%
CC(C)c1ccc(NC(=O)CN2C(=O)CSc3ccc(S(=O)(=O)N4CCCC4)cc32)cc1	-15.8%	31.9%	-12.0%	-18.2%[59 µM]	-26.4%
O=C(COC(=O)c1ccccc1NC(=O)c1ccccc1)c1cccc([N+](=O)[O-])c1	-33.4%	31.3%	-16.2%	?	1.4%
O=C(O)c1cccnc1SCc1cn2cc(Br)ccc2n1	?	4.5%	-0.9%	50.1µM*	-22.6%[11.4 µM]
CCN(CC)c1ccc(CN(C(=O)c2cccs2)C2CCS(=O)(=O)C2)cc1 (centres undefined)	?	4.8%	17.0%	39.8µM*	?
CN(C)c1ccc(N=Cc2cccn2C)cc1	20µM*	-33.9%	6.0%	8.91µM*	50.1µM*
CC(C)(C)C(=O)COC(=O)c1ccc(O)cc1	-2.2%	62.7%	-10.4%	12.2%[59 µM]	-15.1%
O=C(COC(=O)/C=C/c1ccc(OC(F)F)cc1)NC1CCCCCC1	nt	14.9%	-11.7%	nt	-0.7%
